Experimental data as given in PubChem BioAssay AID588773 (The Scripps Research Institute Molecular Screening Center, 2011).

Test: pPAFAH inhibition and serine hydrolase selectivity, late-stage follow-up, selectivity assay for pPAFAH inhibitor project, biochemical, gel-based, FP-Rh fluorescence, mouse, HTS hit compounds (AID 588773)
Conditions: gel-based competitive ABPP, proteome, MW 30 kDa protein, at 10 µM, stronger effect = higher value;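 active = inhibition of plasma PAF acetylhydrolase at a set limit or more at 0.1 µM, with tenfold selectivity over all off-targets; inactive = inhibition below the limit or weaker selectivity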

inhibition, inactive:
O=C(/C=C/c1cccs1)c1cc(Br)ccc1OC(=O)N1CCOCC1 19%
CCCCOC(=O)c1ccc(OC(=O)N2CCOCC2)cc1 14%
O=C(Oc1ccc(-c2ccccc2)cc1)N1CCOCC1 44%
O=C(Oc1ccc(-c2ccccc2)cc1)N1CCCCC1 69%
O=C(Oc1ccc(Oc2ccccc2)cc1)N1CCC(O)CC1 5%
O=C(CCCSc1ccc(Cl)cc1)Nc1cc(S(=O)(=O)N2CCOCC2)ccc1O 19%
O=C(Oc1nsnc1N1CCOCC1)N1CCOCC1 35%
